HCMV antiviral: blocks human cytomegalovirus replication. activity change, negative = inhibition, % at 57.5 µM. 410,000 tested, 4.5% active. AID 1259415. HFF cells, HCMV-luciferase reporter, 72 h; hits give low values; in the data active = activity change below about -60%; inconclusive = no clear call, values can overlap the other calls; inactive = above about -39%
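Two compound doses tested in HFFs infected with HCMV-luciferase, MOI 1 PFU/cell, 72 h at 37C. Lysate luminescence read with OneGlo; data normalized against buffer-only and 10uM Salinomycin inhibitor controls.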
HCV inhibitor: inhibitors of hepatitis C virus infection; Huh7.5.1 HCVcc-Cre infection, luciferase reporter, 44 h; Potency, µM (doses to about 41.8 µM), inactives show top-dose activity change, negative = inhibition, hits mostly inhibitors; 340,000 tested, 3.4% active; active = well fitted inhibition curve with a large enough effect; inconclusive = small, poorly fitted or top-dose-only effect, or another doubt; inactive = no such curve, though single readings can be large or run the other way; note: potency is the fitted concentration of half-maximal effect
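A cell-based infection assay in which seeded cells (1,000 per well) receive test compound after 4 h, are inoculated with HCVcc-Cre at approximately 0.5 moi, and are incubated 44 h before luminescence detection.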
VACV Venus inh: inhibitors of vaccinia virus (Venus reporter); Vaccinia virus Venus reporter expression, fluorescence; 330,000 tested, 0.46% active; Potency, µM (top dose mostly 36.5 µM), for the others: at the top dose activity change, negative = inhibition, actives largely listed as inhibitors; calls by dose curve; tested in A549 cells; note: potency is the fitted concentration of half-maximal effect; nearly all actives have a fitted effect of over 30% in size
VACV mCherry inh: vaccinia inhibition (mCherry reporter); Potency, µM (doses to about 36.5 µM), inactives show at the highest dose activity change, negative = inhibition, most hits filed as inhibitors; 310,000 tested, 0.63% active; AID 720579; Vaccinia virus mCherry reporter infection, fluorescence; calls by dose curve; tested in A549 cells; note: potency is the fitted concentration of half-maximal effect; nearly all actives have a fitted effect of over 35% in size
LASV entry inh: inhibitors of Lassa virus binding or cell entry; Lassa virus pseudotype entry inhibition, cell reporter; Potency, µM (series often up to 37.9 µM), inactives show at the highest dose activity change, negative = inhibition, actives largely listed as inhibitors; 300,000 tested, 1.2% active; AID 540256; calls by dose curve; tested in HEK293 cells; note: potency is the fitted concentration of half-maximal effect; nearly all actives have a fitted effect of over 50% in size
Marburg entry inh: blocks Marburg virus binding to or entry into cells; Marburg virus pseudotyped entry inhibition, cell reporter; Potency, µM (doses to about 37.8 µM), for the others: at the highest dose activity change, negative = inhibition, usual class: inhibitors; 300,000 tested, 1.8% active; AID 540276; calls by dose curve; tested in HEK293 cells; note: potency is the fitted concentration of half-maximal effect
The depositor's hits bear a star; i = inactive; ? = inconclusive; . = not tested or not shown; [ ] = dose if it differs, or a comment. Only some compounds are listed: those with a hit (about 7.8% of all), similar ones and a draw of the others. % is set by controls: 0 for no effect and ±100 for the full control effect.

SMILES	HCMV antiviral	HCV inhibitor	VACV Venus inh	VACV mCherry inh	LASV entry inh	Marburg entry inh
Cc1ccc(-c2cnco2)cc1	79.2	7.3%	.	.	.	.
CCN=C1SC(CC(=O)NCCc2ccc(OC)c(OC)c2)C(=O)N1CC (stereo not given)	91.4	7.7%	?	-2.5%	0.0%	5.0%
CCOC(=O)[C@]12Cc3c(cc(OC)c(OC)c3OC)[C@H]1N(CCC(=O)OC)C(=O)c1ccccc12	-108.4*	.	?	?	.	.
CO/N=C(/COc1ccc(F)cc1)c1ccc(OC)cc1	-102.8*	5.5%	1.2%	-15.5%	-21.4%	?
CCc1ccc(-n2c(=O)c3c(C)c(C)sc3n(CC(=O)NCc3ccc(C)cc3)c2=O)cc1	7.7	.	5.3%	-4.5%	-4.6%[46.1 µM]	0.9%[46.1 µM]
COc1ccc(C2/C(=C(/O)c3ccccc3)C(=O)C(=O)N2CCO)cc1 (stereo not given)	-18.5	8.4%	8.9%	-1.7%	12.0%	2.2%
NC1=NN=C(c2ccc3c(c2)OCCO3)CS1	46.7	6.2%	-18.2%	-14.9%	7.08µM*	11.2µM*
CCOC(=O)C1(CCOc2ccccc2)CCN(Cc2cccc3c2OCO3)CC1	-37.5	10µM*	-18.3%	-7.5%	?	?
COc1ccc2c(C(=O)CCl)c[nH]c2c1	-101.5*	?	.	.	.	.
COCCn1c(C)cc(C(=O)CSc2nc(C)nc3sc4c(c23)CCC4)c1C	-79.8*	10µM*	.	.	10.3µM*	3.66µM*
O=C(c1ccc2c(c1)N(Cc1ccccc1)C(=O)c1ccccc1S2(=O)=O)N1CCCCCC1	-36.9	.	-7.9%	-18.6%	?	-23.8%[46.1 µM]
COc1ccc(OC)c2c(C)ccnc12	.	.	-15.9%	-5.5%	.	.
CN(C)CCNC(=O)c1cccc(-c2cnc3c(NC=O)cc(-c4cccs4)cn23)c1	-87.4*	.	-8.0%	16.3%	.	.
COc1cccc(C2N(c3ccc(Cl)cc3)C(=O)C3CCCN32)c1 (stereo not given)	24.3	-2.5%	-2.0%	-13.0%	.	.
COc1ccc2[nH]c(C)c(CCNC(=S)Nc3cc(C)ccc3C)c2c1	-60.6*	?	-13.7%	-16.3%	4.0%	-6.0%
O=C1CCCC2=C1C1c3ccccc3C(=O)N1c1ccc(C(=O)c3ccccc3)cc1N2 (stereo not given)	-76.1*	?	-18.9%	-10.8%[1.46 µM]	?	?
COc1ccccc1NS(=O)(=O)c1ccc(NN=C2CCCC2)c([N+](=O)[O-])c1	-78.7*	?	-29.9%	-18.9%	-16.5%	?
O=[N+]([O-])c1ccc(N2CCOCC2)c2cccnc12	4.8	-4.3%	-27.6%	-14.0%	.	.
CCc1ccc(NC(=O)CSc2nc3ccccc3c(=O)n2CCC(=O)NC2CCCCC2)cc1	-12.0	.	-9.0%	-12.4%	3.1%[46.1 µM]	.
COCCN=C1NN=C(c2cc(C)n(CC3CCCO3)c2C)CS1 (stereo not given)	30.1	-25.9%	-1.6%	-8.7%	.	4.6%[46.1 µM]
COc1ccc(CCNC(=S)Nc2ccc(C)cc2C)cc1	-75.5*	?	.	.	-1.3%	21.8%
COc1cc(/C(C)=N/NC(=S)NC(C)C)cc(OC)c1OC	-102.3*	-6.8%	-24.8%	-25.4%	-17.8%	?
C=CCn1c(SCC(=O)NNC(=O)Nc2ccc(C)cc2)nnc1-c1ccccc1	?	11.8%	.	.	.	.
COc1ccc(CN2C3CCCC2CC(NC(=O)Nc2cccc(C)c2)C3)cc1 (stereo not given)	9.2	?	-28.3%	-6.5%	?	4.61µM*
O=c1n(-c2ccccc2)c(=O)n2n1CC[C@@H]1/C(=N/OC[C@@H](O)COCc3ccco3)[C@H]3O[C@H]3[C@@H](O)[C@@H]12	.	.	.	.	.	-22.9%[14.2 µM]
O=C(Nc1ccccc1C(=O)OCc1cc(=O)n2c3c(sc2n1)CCCC3)c1ccc(F)cc1	-16.7	.	-8.6%	i	-0.2%[46.1 µM]	.
COc1ccc(Cl)cc1NC(=O)c1cccc(-n2cnnn2)c1	-63.3*	10µM*	-18.8%	-17.5%	-4.3%	-15.2%
